Hits are enriched below; roughly 13% of the tested compounds scored in any of these assays.
CHX counter = Cycloheximide Counterscreen for Small Molecule Inhibitors of Shiga Toxin. cell reporter, cycloheximide protein synthesis inhibition counterscreen. 12% of 300,000 active. max response, %; in the data active means max response mostly above about 13%, no sharp cut-off; inactive means mostly below about 14%; further: read at 38.3 µM for the half of the compounds with a filed dose; 0% is about no effect
HCV inhibitor = qHTS Assay for Inhibitors of Hepatitis C Virus (HCV); 3.4% of 340,000 active; AID 651820, 2012; Huh7.5.1 HCVcc-Cre infection, luciferase reporter, 44 h; Potency, µM (top dose mostly 41.8 µM), inactives show at the highest dose activity change, negative = inhibition, usual class: inhibitors; active means well fitted inhibition curve with a large enough effect; inconclusive means small, poorly fitted or top-dose-only effect, or another doubt; inactive means no such curve, though single readings can be large or run the other way; further: potency means the concentration at half of the fitted maximal effect; on the % scale 0 is the no-effect control and ±100 the full control effect
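Luciferase read-out (15 sec integration) after a 15 min room-temperature substrate step quantifies HCVcc-Cre infection. Cells, 1,000 per well, had compound added 4 h post-plating, then virus at ~0.5 moi, and were cultured 44 h.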
Shiga inhibitor = A qHTS for Small Molecule Inhibitors of Shiga Toxin; Vero cells, Shiga toxin protein synthesis inhibition reporter; inhibition, % at 38.7 µM; 9.2% of 290,000 active; in the data active means inhibition mostly above about 28%, no sharp cut-off; inactive means mostly below about 43%; further: 0% is about no effect
MARV entry inh = qHTS for inhibitors of binding or entry into cells for Marburg Virus. Marburg virus pseudotyped entry inhibition, cell reporter. Potency, µM (top dose mostly 37.8 µM), for the others: at the highest dose activity change, negative = inhibition, most hits filed as inhibitors. 1.8% of 300,000 active. AID 540276, 2011; calls by dose curve; tested in HEK293 cells; further: potency means the concentration at half of the fitted maximal effect; on the % scale 0 is the no-effect control and ±100 the full control effect
Lassa entry inh = qHTS for Inhibitors of binding or entry into cells for Lassa Virus; Lassa virus pseudotype entry inhibition, cell reporter; Potency, µM (highest dose often 37.9 µM), inactives show at the highest dose activity change, negative = inhibition, actives largely listed as inhibitors; 1.2% of 300,000 active; AID 540256, 2011; calls by dose curve; tested in HEK293 cells; further: potency means the concentration at half of the fitted maximal effect; on the % scale 0 is the no-effect control and ±100 the full control effect; nearly all actives have a fitted effect of over 50% in size
FMDV inh = High Throughput Screening for Foot and Mouth Disease Virus Antivirals | 1.2% of 410,000 active | Potency, µM (highest dose often 57.9 µM), for the others: at the top dose activity change, negative = inhibition, actives largely listed as inhibitors | FMDV antiviral cell-based qHTS; calls by dose curve; tested in HEK293T cells; further: read-out not given here; potency means the concentration at half of the fitted maximal effect; on the % scale 0 is the no-effect control and ±100 the full control effect; nearly all actives have a fitted effect of over 45% in size
The depositor's hits bear a star; ? = inconclusive; nt = no result given; + = active, no number; [ ] = another dose, or the depositor's remark.

SMILES	CHX counter	HCV inhibitor	Shiga inhibitor	MARV entry inh	Lassa entry inh	FMDV inh
C/C(=C\C(=O)c1ccc(Br)cc1)NCc1ccccc1	19*	11%	62	0%	9%	-9%
NC(=O)C1CC(=O)N(c2ccc(OCC(=O)N3CCCC3)cc2)C1 (stereo unspecified)	nt	2%	nt	7%[46.1 µM]	-8%	-6%
CCOC(=O)N1CCN(C(=O)c2ccc(CNS(=O)(=O)c3ccc(C)cc3)cc2)CC1	-1	-5%	-21	-16%	-17%	-5%
COc1ccc(S(=O)(=O)N2CCN(C(c3ccccc3)c3ccccc3)CC2)cc1NC(C)=O	1	3.2µM*	-28	nt	nt	-5%
COc1cc2[nH]c(=S)n(Cc3ccccc3)c(=O)c2cc1OC	-4	?	-14	?	-2%	-20%
O=S(=O)(O)c1cccc2c(N=Nc3ccc(O)c4ncccc34)cccc12	1	?	-4	2%	nt	?
NC1=NC[C@H](c2ccccc2)N1CCCCC1CCCCC1	-6	-8%	-3	nt	nt	?
O=C(CNC(=O)c1ccc([N+](=O)[O-])cc1)N/N=C/c1c[nH]c2ccccc12	-2	nt	-11	0%	0%	-18%
CCOC(=O)c1cnc2c(Cl)cc(Cl)cc2c1NCCCN1CCOCC1	-3	-4%	nt	nt	nt	-29%
COc1cc(OC)cc(C(=O)Nc2cccc3cccnc23)c1	-2	-15%	-5	?	-2%	10%
CCc1cc(C(=O)NNC(=S)Nc2ccccc2C)cs1	38*	11%	96*	?	?	52%
NS(=O)(=O)c1ccc(N=Nc2c(O)[nH]c3ccc(-c4cnco4)cc23)cc1	nt	nt	nt	nt	13µM*	nt
CC(NC(=O)CCc1nnc(-c2ccc(-c3ccccc3)cc2)o1)c1nccs1 (stereo unspecified)	14*	-22%	36	?	?	-8%
COc1ccc(C(=O)Nc2ccc(N3CCN(Cc4ccccc4)CC3)cc2)cc1	-1	13%	-25	0%[46.1 µM]	-4%	-27%
CCc1ccccc1NC(=O)CN(C)C(=O)CSc1nnc(Nc2ccc(C)cc2)s1	-1	?	-9	5%	10%	-9%
Cc1ccc(Oc2ccc(-c3nc(N)nc(N)n3)cc2)cc1	12*	-28%	29	1%	-7%	?
O=C(/C=C/N1CCOCC1)c1coc2ccccc12	35*	6%	63*	?	?	-20%
CCCCN(C)CCNC(=O)c1cc(-c2cccnc2)nc2ccc(S(=O)(=O)N3CCC(C)CC3)cc12	-13	-23%	48	?	-5%[46.1 µM]	22%
COc1ccc(CC(=O)N2CCCc3ccccc32)cc1	54*	16%	99*	-18%	1%	13%
Cc1ccc(-n2c(SCc3ccc(C#N)cc3)nnc2-c2ccccn2)cc1	-3	-6%	31	-10%	-15%	-7%
Cc1ccc(S(=O)(=O)N2CCC(C(=O)N3CCCC3C(=O)N[C@@H](CC(C)C)C(=O)NCC(N)=O)CC2)cc1 (stereo partly specified)	-2	1µM*	-4	nt	nt	-6%
Cc1nn(C(C)C)c(C)c1CN1CCCC(C(=O)c2cccc(OC(C)C)c2)C1 (stereo unspecified)	-3	?	-7	13µM*	?	?
Cc1nn(-c2ccccc2)c(C)c1/C=N/NC(=O)c1cc(-c2ccc(Cl)s2)[nH]n1	-4	?	3	9.2µM*	10µM*	4µM*
C=CCOc1ccccc1CN1CCCN(C)CC1	-2	11%	-2	nt	nt	2%
O=C(Cc1ccccc1)Nc1ccc(-c2nnc(-c3ccco3)o2)cc1	17*	?	13	-13%[46.1 µM]	14%	24%
SMILES	CHX counter	HCV inhibitor	Shiga inhibitor	MARV entry inh	Lassa entry inh	FMDV inh
O=C(CSc1ncnc2ccccc12)Nc1ccc2c(c1)OCCO2	31*	?	63	-23%[46.1 µM]	11%	-17%
CCN1C(=O)c2cccc3c(S(=O)(=O)N(C(=O)c4cccnc4)c4ccc(OC)cc4)ccc1c23	1	?	-3	?	-20%	-54%
Cc1ccnc2nc(C(=O)Nc3ccc4c(c3)OCO4)nn12	27*	2%	75*	?	?	nt
CN(C)c1cc[n+](CC(=O)Nc2ccccc2C(F)(F)F)cc1	-4	7%	nt	?	10%[46.1 µM]	13%
CCOC(=O)c1c(-c2ccco2)csc1NC(=O)CSc1nnc(N)s1	9	11µM*	17	-15%	18%	-11%
CCOC(=O)c1c(CN2CCCCC2)n(C)c2cc(Br)c(OC)cc12	-4	?	-28	?	?	0%
Cc1cc(=O)n(C(NC(=O)c2ccccc2)C(=O)c2ccccc2)cn1 (stereo unspecified)	19*	-12%	29	2%	-8%	33%
COc1ccc(CN2C[C@@H](CO)O[C@@H](n3cnc4c(N5CCN(C)CC5)ncnc43)C2)cc1	nt	nt	nt	nt	nt	-8%
CC(NC(=O)c1cc2cc([N+](=O)[O-])ccc2oc1=O)C1CCCO1 (stereo unspecified)	-1	31%	8	?	4%	-12%
NC(=O)CSc1nc(N)c2c3c(sc2n1)CCCCC3	21*	7%	39	-2%	-6%	24%
COc1ccc2ccc3c(c2c1)N=CC1(O3)N(C)c2ccccc2C1(C)C (stereo unspecified)	10	-6%	34*	?	0%	nt
CCc1ccc(N2C(=O)C3CCCN3C2=S)cc1 (stereo unspecified)	13	9%	52*	-9%[46.1 µM]	-13%[46.1 µM]	3%
O=C(/C=C/c1ccccc1O)c1ccccc1	nt	13%	nt	14%[46.1 µM]	7%[46.1 µM]	-15%
CCCCn1c(SCC(=O)N(CC)C2CCS(=O)(=O)C2)nnc1C(CC)N(C)C (stereo unspecified)	-2	25%	18	?	-4%	3%
CCOC(=O)Cc1csc(SCC(=O)c2c(N)n(CC(C)C)c(=O)n(C)c2=O)n1	-5	7.9µM*	18	?	?	11µM*
S=C(NCCc1ccccc1)N1CCCC1	nt	7%	nt	6%	?	50%
COCC(=O)N(C)c1nnc(-c2ccccn2)s1	41*	11%	57*	-15%	?	64%
NS(=O)(=O)c1ccc(NC2=CC(=O)C(=O)c3ccccc32)cc1	2	16µM*	-1	5%[46.1 µM]	0%[46.1 µM]	25µM*
Cc1ccc(NC(=O)Cn2cccc2)c(Br)c1	14	-30%	45*	?	14%	38%
Cc1ccc2[nH]c(=O)c3cc(C(=O)N(CCCOC(C)C)Cc4ccco4)sc3c2c1	1	?	-14	10µM*	nt	?
O=C(OC1CCc2ccccc2C1=O)c1ccccc1O (stereo unspecified)	41*	2%	90*	?	17%	36%
Cc1ccc(NC(=O)Nc2ccc(Cl)cc2)c(Br)c1	28*	?	+	?	14%	-3%
Cc1nc2cc(NCc3nc4ccccc4n3Cc3ccccc3)ccc2n1C	27*	-27%	44*	10µM*	?	-30%
Cc1ccc2nc(Cl)c3cc(C(=O)N4CCCCC4C)sc3c2c1 (stereo unspecified)	nt	nt	nt	2%[46.1 µM]	25%[46.1 µM]	8%
Brc1ccc2nc(SCCOc3ccccc3)[nH]c2c1	nt	nt	nt	?	25%[46.1 µM]	44%
CSc1nc(-c2ccco2)nn1S(=O)(=O)c1ccc(C)cc1	-2	12%	29	16%	-4%	7%
Cc1cccc(Nc2cc(C)nc3nc(Cc4ccc(Cl)cc4)nn23)c1	nt	nt	nt	?	?	-22%
